Screening data from PubChem BioAssay.
gsp antagonist – antagonizes gsp, the McCune-Albright syndrome mutation; Potency, µM (doses to about 76.9 µM), inactives show at the top dose activity change, negative = inhibition, hits mostly inhibitors; 340,000 tested, 0.4% active; gsp-mutant cells, cAMP HTRF, 30 min; calls by dose curve; cell line not stated here;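 further: intracellular cAMP measured with PDE inhibitor Ro 20-1724 present during compound exposure; potency means the concentration at half of the fitted maximal effect; on the % scale 0 is the no-effect control and ±100 the full control effect; nearly all actives have a fitted effect of over 65% in size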
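HTRF cAMP read-out (cAMP-d2 plus anti-cAMP antibody-K in lysis buffer, 30 min RT). Before lysis, cells are exposed to compounds with […] for 30 min at 37C in DPBS containing Ca/Mg, BSA and Tween 20.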
gsp agonist – gsp mutant agonism | AID 624287 | Potency, µM (top dose mostly 76.9 µM), inactives show at the top dose activation (cAMP increase), hits mostly activators | gsp mutant cells, cAMP HTRF, 30 min | 340,000 tested, 0.13% active; active means well fitted activation curve with a large enough effect; inconclusive means small, poorly fitted or top-dose-only effect, or another doubt; inactive means no such curve, though single readings can be large or run the other way; cell line not stated here;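 further: phosphodiesterase inhibitor Ro 20-1724 added with compounds to block cAMP breakdown; potency means the concentration at half of the fitted maximal effect; nearly all actives have a fitted effect of over 60% in size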
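Cells in DMEM/10% FBS with G418 were pretreated with compounds in DMSO plus […] (300 uM stock) for 30 min at 37C. cAMP was measured by HTRF (cAMP-d2 plus anti-cAMP antibody-K) after 30 min at room temperature.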
RXFP1 agonist – RXFP1 (human) receptor agonism. Potency, µM (series often up to 57.5 µM), inactives show at the top dose activation, usual class: activators. Q9HBX9. HEK293T-RXFP1 cAMP TR-FRET, 30 min; response scale: percent of porcine relaxin response, buffer zero. 370,000 tested, 0.3% active; active means well fitted activation curve with a large enough effect; inconclusive means small, poorly fitted or top-dose-only effect; further: potency means the concentration at half of the fitted maximal effect; on the % scale 0 is the no-effect control and ±100 the full control effect; nearly all actives have a fitted effect of over 60% in size
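cAMP rise read by TR-FRET after 30 min, 37C compound exposure (up to 58 uM) in RXFP1-transfected HEK293 cells with Ro 20174 present. EC50 from Hill-equation fits, with 29 nM porcine relaxin as 100% and buffer as basal.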
RXFP1 antag – blocks the human relaxin receptor RXFP1; Q9HBX9; HEK293-RXFP1, relaxin-stimulated cAMP HTRF, 30 min; stronger effect = lower value; activity change, negative = inhibition, % at 57.5 µM; 350,000 tested, 0.59% active; AID 1259400;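 active means activity change of -60% or lower, but not beyond a set lower limit; inconclusive means change between -60% and -40%, or beyond the set limit; inactive means change above -40%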; further: on the % scale 0 is the no-effect control and ±100 the full control effect
ClpP mod – qHTS Assay for Activators of ClpP. AID 651965, 2013. purified B. subtilis ClpP, FRET peptide cleavage, 20 min. Potency, µM (titrated, usually from 57.5 µM), without a hit: top-dose activity change, negative = active. 340,000 tested, 1.9% active. ATP-dependent Clp protease proteolytic subunit (Bacillus subtilis (strain 168)), P80244; active means well fitted falling curve with a large enough effect; inconclusive means small, poorly fitted or top-dose-only effect; inactive means no such curve, though single readings can be large or run the other way; further: potency means the concentration at half of the fitted maximal effect; the source files actives as falling curves though it sought activators and does not explain the sign; nearly all actives have a fitted effect of over 65% in size
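Purified B. subtilis ClpP, 10 microg/mL final in Tris/HCl pH8 with KCl, BSA, glycerol and Tween-20, cleaved an Abz/nitrotyrosine-quenched decapeptide. Fluorescence (ex 320, em 430) was read at 0 and 20 min at room temperature. Delta was normalized to 5.8 microM ADEP and DMSO/no-enzyme controls.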
pAkt inh – inhibitors of Akt phosphorylation; 360,000 tested, 0.32% active; activity change, % for hits at 50 µM; Neuro2A IGF-stimulated pAkt S473 HTRF, 20 min; stronger effect = lower value; in the data active means activity change below about -80%; inconclusive means mostly about -51% to -80%; further: on the % scale 0 is the no-effect control and ±100 the full control effect
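Single-point screen (50 µM final compound) in Neuro2A cells stimulated 20 min with 6 nM IGF at 37 deg C. After lysis, Ser473-phosphorylated Akt read by HTRF (ex 330 nm, em 615/665 nm) as the 665/615 ratio.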
Starred values were filed as active, the others as inactive; i = inactive; ? = inconclusive; nt = not tested or not shown; ! = not active in a repeat; [ ] = another dose, or the depositor's remark. A selection: hits, their analogues and other compounds. The true share with any hit is near 2.7%.

SMILES	gsp antagonist	gsp agonist	RXFP1 agonist	RXFP1 antag	ClpP mod	pAkt inh
Cc1cccc(C)c1NC(=O)C(c1cc2ccccc2o1)N1CCC(c2ccccc2)CC1 (stereo not given)	nt	nt	nt	nt	-4.6%	i
O=S(=O)(c1ccc(-c2csc(Nc3ccc(F)cc3)n2)cc1)N1CCCC1	-15.5%	-16.1%	-0.2%	-15.3	20µM*	i
Cc1ccc(CC(CC(=O)O)C(=O)NCc2ccccc2)cc1 (stereo not given)	9.9%	4.5%[15.4 µM]	-0.1%	0.7	15.8µM*	i
COC(=O)c1cn(Cc2cc(OC)ccc2OC)cc(F)c1=O	11.2%	-1.2%[15.4 µM]	9.0%	-4.9	-0.4%	i
Cc1ccc(S(=O)(=O)c2c(N)n(CCC(C)C)c3nc4ccccc4nc23)cc1	-27.9%	-38.3%	2.4%	-8.1	25.1µM*	i
COc1ccccc1NC(=O)c1oc2ccccc2c1NC(=O)c1cc(OC)c(OC)c(OC)c1	26.4%	21.4%	nt	-10.0	?	-93.5%*
Cc1cc(C)n2nc(SCc3ncc(-c4ccccc4)o3)nc2n1	0.5%	11.6%[15.4 µM]	2.2%	-5.1	?	i
O=[N+]([O-])c1c(Nc2ccccc2O)cc(Cl)c2nonc12	-20.6%	-18.5%	-2.3%	-75.1*	nt	i
CC1(C)Cc2c(C#N)c(N3CCOCC3)nc(Cc3ccccc3)c2CO1	-10.6%	2.6%	1.4%	-26.3	?	i
O=C(NN1C(=O)c2ccc3c4c(ccc(c24)C1=O)CC3)c1ccc(Br)cc1	2.1%	0.1%	0.1%	4.0	12.6µM*	i
OC(c1ccccc1)(c1ccccc1)C1CCN(CCCOc2ccc3c(c2)CCCC3)CC1	nt	nt	nt	nt	-2.9%	i
Cc1ccc(OCC(=O)N2CCOCC2)cc1C	-7.6%	?	0.5%	-7.4	-1.9%	i
COc1ccc(-c2nc(CSCC(=O)NCCC3=CCCCC3)c(C)o2)cc1OC	-23.8%	37.8%	2.8%	-1.2	25.1µM*	i
Cc1ccc2c(N)c(C#N)sc2n1	-7.4%	-2.8%	5.1%	7.9	-5.0%	i
CCC1Sc2ccc(S(=O)(=O)N3CCN(c4ccccc4)CC3)cc2NC1=O (stereo not given)	-19.6%	?	-0.4%	-66.9*	-2.6%	i
Cc1ccc(S(=O)(=O)N/N=C/c2cccc3nccnc23)cc1	1.8%	7.1%	1.1%	-7.0	1.3%	i
Cc1ccc(CNC(=O)CCCn2nc(C)n3ccnc3c2=O)cc1	4.2%	?	15.8µM*	21.1	-1.2%	i
O=C1c2ccc3c4c(ccc(c24)C(=O)N1NC(=O)C(F)(F)F)CC3	-16.8%	-32.6%	-2.0%	-17.9	35.5µM*	i
CC1(C(=O)NS(=O)(=O)Cc2ccccc2C(F)(F)F)CCN1C(=O)Cc1ccsc1 (stereo not given)	nt	nt	nt	nt	0.0%	i
Cc1nn(CC(=O)N2CCN(c3cccc(C(F)(F)F)c3)CC2)c(=O)c2cccn12	-0.4%	?	35.5µM*!	-8.6	-0.9%	i
C[N+]1(CC(=O)c2ccc(Br)cc2)CCOCC1	nt	nt	nt	nt	2.1%	nt
O=C(/C=C/C(Cl)(Cl)Cl)Nc1ccc(Cl)cc1	-6.2%	?	nt	-72.6*	1.0%	i
CCOc1cc(C2c3c(oc4ccccc4c3=O)C(=O)N2Cc2ccccc2Cl)ccc1O (stereo not given)	nt	nt	-0.8%	0.9	-3.3%	nt
COc1cccc(-n2c(-c3ccccc3)c[nH]c2=S)c1	-16.9%	?	-1.3%	-79.2*	nt	i
CC(=O)Nc1nonc1-c1nc2ccccc2n1Cc1ccccc1Br	nt	nt	8.7%	-8.3	25.1µM*	nt
SMILES	gsp antagonist	gsp agonist	RXFP1 agonist	RXFP1 antag	ClpP mod	pAkt inh
O=C1[C@@H]2[C@@H](CN3CN(c4ccccc4)N=C(c4ccccc4)[C@@]23c2ccccc2)C(=O)N1c1ccccc1	10.2%	-3.9%	nt	-5.7	3.55µM*	i
NC(=O)c1c(C(F)(F)F)cc(-c2ccccc2)nc1NCCO	3.6%	17.5%	1.0%	12.3	22.4µM*	i
Cc1ccc(NC(=O)NNC(=O)c2cc3ccccc3cc2O)c(C)c1	-3.5%	-20.7%	2.5%	-3.6	2.4%	i
OCCCCNc1cccc2ccccc12	-12.3%	-51.9%	3.3%	13.5	15.8µM*	i
CS(=O)(=O)N(CCc1ccccc1)CC(=O)Nc1ccc2c(c1)OCO2	-15.4%	3.7%	-0.1%	-10.5	-3.8%	-104.7%*
O=C(CSc1nc2ccccc2c(=O)n1CCCN1CCOCC1)Nc1cccc(S(=O)(=O)N2CCCCCC2)c1	-23.0%	-10.8%	-0.1%	13.3	17.8µM*	i
C(=Nc1cccc2c(N=Cc3ccco3)cccc12)c1ccco1	?	-24.1%	0.4%	-1.6	4.0%	i
CC1Cc2ccccc2N1Cc1nc2cc(Cl)ccc2c(=O)[nH]1 (stereo not given)	-0.3%	-0.5%	1.0%	-10.1	12.6µM*	i
Nn1cnc2sc3c(c2c1=O)CCC3	6.0%	25.8%	0.8%	-9.5	-0.8%	i
O=C(Cc1ccccc1)NCCC1=CCCCC1	8.7%	-22.9%	0.7%	-1.3	1.0%	i
CCc1c(C)nc2cc(-c3cc(OC)cc(OC)c3)nn2c1N1CCCC1	-2.4%	-33.0%	7.3%	-0.8	-29.8%	i
CCOc1ccc2oc(C(=O)OCC(=O)N(CC(C)C)c3c(N)n(Cc4ccccc4)c(=O)[nH]c3=O)c(C)c2c1	-4.7%	9.9%	nt	-2.7	43.0%	i
Cc1ccc(C(=O)C(OC(=O)CNC(=O)COc2ccccc2C)c2ccccc2)cc1 (stereo not given)	nt	nt	nt	nt	0.6%	nt
COc1ccc2nc3oc(C(=O)N4CCCCC4)cc3cc2c1	-11.6%	10.5%	3.0%	-3.6	28.2µM*	i
CCc1cc2cc3c(cc2nc1SCC(=O)Nc1cc(C)on1)OCO3	21.4%	?	28.2µM*	-1.4	4.2%	i
CCCn1c(CCC(=O)O)ccc1-c1ccccc1	0.0%	-2.0%[15.4 µM]	3.1%	?	nt	i
Cc1ccc(S(=O)(=O)CCC(=O)OCC(=O)N(Cc2ccccc2)C(C)C)cc1	-3.6%	-2.1%	-0.1%	6.0	15.8µM*	i
Cc1ccc(Cn2c(CCNC(=O)c3cccc(C)c3)nc3ccccc32)cc1	nt	nt	3.3%	-3.9	22.4µM*	nt
CN(C)c1ccc(/C=C/c2ccnc3ccc(F)cc23)cc1	nt	nt	nt	nt	-14.6%	nt
